The panel holds about 83,000 compounds, 20% with a hit somewhere; the sample as a whole holds those more often.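 Cells were grown in 96-well plates and exposed to the test compound at a single concentration for 48 hours; results are reported as percent growth, with values below 10 considered active.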 Active and inactive are the calls of the source.
Experiments:
Assay in all cases: NCI-60 one-dose screen, 48 h (100 = growth as untreated, 0 = no growth, -100 = all killed)
Conditions in all cases: 10 µM unless noted
DU-145 prostate = test system: DU-145 prostate
K-562 leukemia = test system: K-562 leukemia
MALME-3M melanoma = test system: MALME-3M melanoma
MDA-MB-231 breast = test system: MDA-MB-231 breast
RXF 393 renal = test system: RXF 393 renal
SF-268 CNS = test system: SF-268 CNS
SF-295 CNS = test system: SF-295 CNS
SF-539 CNS = test system: SF-539 CNS
UACC-257 melanoma = test system: UACC-257 melanoma
M14 melanoma = test system: M14 melanoma

Measured: growth

CCOC(=O)C1=C(c2ccccc2)N=C2SC=C(c3ccc(Cl)cc3)N2C1c1ccc(Br)cc1 (stereo not given)
inactive: DU-145 prostate 90.3% | K-562 leukemia 84.1% | MALME-3M melanoma 87.4% | MDA-MB-231 breast 68.5% | RXF 393 renal 68.6% | SF-268 CNS 77% | SF-295 CNS 88.7% | SF-539 CNS 94.9% | UACC-257 melanoma 79% | M14 melanoma 83.7%

C1CCC([PH+](C2CCCCC2)C2CCCCC2[PH+](C2CCCCC2)C2CCCCC2)CC1.[Au].[CH-]1CCCCC1C1CCCC[N-]1 (stereo not given)
active: DU-145 prostate -52.8% | K-562 leukemia -0.185% | MALME-3M melanoma -44.3% | MDA-MB-231 breast -27.6% | RXF 393 renal -92.4% | SF-268 CNS -55% | SF-295 CNS -42.9% | SF-539 CNS -90.4% | UACC-257 melanoma -53.8% | M14 melanoma -41.3%

O=C(N/N=C/c1ccc(Cl)cc1)c1[nH]c2ccc(Cl)cc2c1-c1ccccc1
active: DU-145 prostate -2.5% | MDA-MB-231 breast 9.64% | SF-295 CNS -24.1% | SF-539 CNS -0.139%
inactive: K-562 leukemia 39.3% | MALME-3M melanoma 62.3% | RXF 393 renal 34.6% | SF-268 CNS 27.2% | UACC-257 melanoma 59.9% | M14 melanoma 20.2%

COc1c(C(=O)Nc2ccc(C)c(Br)c2)ccc2ccccc12
inactive: DU-145 prostate 96.8% | K-562 leukemia 41.9% | MALME-3M melanoma 84.4% | MDA-MB-231 breast 104% | RXF 393 renal 81.1% | SF-268 CNS 96.5% | SF-295 CNS 90.6% | SF-539 CNS 92.2% | UACC-257 melanoma 98.3% | M14 melanoma 81.1%

CCOC(=O)c1c2c(n3cccc(F)c13)C(=O)c1ncccc1C2=O
active: DU-145 prostate 3.34% | K-562 leukemia 9.2% | RXF 393 renal 1.36% | SF-295 CNS 3.24% | SF-539 CNS -9.12% | M14 melanoma -33.1%
inactive: MALME-3M melanoma 25.6% | MDA-MB-231 breast 38.2% | SF-268 CNS 20.9% | UACC-257 melanoma 12.7%

N#CSc1c[nH]c2cccc(/C=C/C(=O)/C=C(/C=C/c3cccc4[nH]cc(SC#N)c34)OB(F)F)c12
active: DU-145 prostate -69.4% | K-562 leukemia -14.8% | MALME-3M melanoma -52.8% | MDA-MB-231 breast -42.3% | RXF 393 renal -77.6% | SF-268 CNS 8.33% | SF-295 CNS -4.04% | SF-539 CNS -8.18% | UACC-257 melanoma -50.6% | M14 melanoma -40.9%

CN1C(=O)/C(=C\c2c(Cl)cccc2Cl)c2ccccc21
inactive: DU-145 prostate 99.6% | K-562 leukemia 30.7% | MALME-3M melanoma 79% | MDA-MB-231 breast 87.2% | RXF 393 renal 85.1% | SF-268 CNS 87.2% | SF-295 CNS 86.3% | SF-539 CNS 87.1% | UACC-257 melanoma 87.2% | M14 melanoma 75.5%

Cc1ccc(Nc2cc(N)nc(N)n2)cc1Cl
inactive: DU-145 prostate 94% | K-562 leukemia 74.4% | MALME-3M melanoma 97.7% | MDA-MB-231 breast 102% | RXF 393 renal 97.5% | SF-268 CNS 88.7% | SF-295 CNS 92.3% | SF-539 CNS 96.7% | UACC-257 melanoma 93.6% | M14 melanoma 93.5%

CSc1oc(C)nc1[P+](c1ccccc1)(c1ccccc1)c1ccccc1
inactive: DU-145 prostate 57.6% | K-562 leukemia 31% | MALME-3M melanoma 76.1% | MDA-MB-231 breast 65.4% | RXF 393 renal 75.9% | SF-268 CNS 54.8% | SF-295 CNS 78.3% | SF-539 CNS 79.6% | UACC-257 melanoma 20.5% | M14 melanoma 74.9%

COc1cccc(CNc2ccc3ncnc(Nc4ccc(F)c(Cl)c4)c3c2)c1
inactive: DU-145 prostate 54.3% | K-562 leukemia 48.3% | MALME-3M melanoma 58.1% | MDA-MB-231 breast 68.2% | RXF 393 renal 65.9% | SF-268 CNS 65.6% | SF-295 CNS 79.4% | SF-539 CNS 93.8% | UACC-257 melanoma 49.2% | M14 melanoma 72.9%

CNC(=O)c1[nH]cc(-c2ccc(OC)cc2)c1-c1cc(OC)c2c(c1OC)OCO2
inactive: DU-145 prostate 110% | K-562 leukemia 105% | MALME-3M melanoma 95% | MDA-MB-231 breast 100% | RXF 393 renal 97.5% | SF-268 CNS 101% | SF-295 CNS 97.6% | SF-539 CNS 103% | UACC-257 melanoma 104% | M14 melanoma 101%

CCOc1ccccc1Cn1ccnc1CCc1c(Cl)c(O)cc(O)c1C(=O)OC
inactive: DU-145 prostate 104% | K-562 leukemia 94.7% | MALME-3M melanoma 91.8% | MDA-MB-231 breast 96.7% | RXF 393 renal 108% | SF-268 CNS 102% | SF-295 CNS 95.2% | SF-539 CNS 103% | UACC-257 melanoma 93.7% | M14 melanoma 95.2%

CCOC(=O)c1nn(-c2ccc(S(N)(=O)=O)cc2)c2nc(C)cc(=O)n12
inactive: DU-145 prostate 108% | K-562 leukemia 102% | MALME-3M melanoma 106% | MDA-MB-231 breast 102% | RXF 393 renal 104% | SF-268 CNS 103% | SF-295 CNS 103% | SF-539 CNS 97.8% | UACC-257 melanoma 112% | M14 melanoma 104%

COc1cc2ncnc(Nc3ccc(S(=O)(=O)Nc4cc(C)on4)cc3)c2cc1OCCCN1CCN(c2ccc(F)cc2)CC1
inactive: DU-145 prostate 112% | K-562 leukemia 89.8% | MALME-3M melanoma 99.3% | MDA-MB-231 breast 89.6% | RXF 393 renal 105% | SF-268 CNS 97.9% | SF-295 CNS 102% | SF-539 CNS 96.4% | UACC-257 melanoma 106% | M14 melanoma 108%

CCCn1cc2c(=O)nc3sc(Cc4ccccc4)c(C)n3c2n1
inactive: DU-145 prostate 104% | K-562 leukemia 77.5% | MALME-3M melanoma 112% | MDA-MB-231 breast 99.3% | RXF 393 renal 119% | SF-268 CNS 94.8% | SF-295 CNS 120% | SF-539 CNS 99.7% | UACC-257 melanoma 88.3% | M14 melanoma 112%

Oc1c(Br)cc(Br)c2ccc(Cn3cc(-c4ccc(C(F)(F)F)cc4)nn3)nc12
inactive: DU-145 prostate 46.2% | MALME-3M melanoma 16.7% | MDA-MB-231 breast 96.3% | SF-268 CNS 85.7% | SF-295 CNS 105% | SF-539 CNS 56.2% | UACC-257 melanoma 54.9% | M14 melanoma 48.6%
active: K-562 leukemia 6.39% | RXF 393 renal 1.8%

COC1=CC(c2ccc[nH]2)=N/C1=C\c1[nH]c(C)c(CC(=O)OCc2ccccc2)c1CCC(=O)OCc1ccccc1
inactive: DU-145 prostate 11.8%
active: K-562 leukemia -11.3% | MALME-3M melanoma -62.1% | MDA-MB-231 breast -44.5% | RXF 393 renal -42.6% | SF-268 CNS -2.4% | SF-295 CNS -62.3% | SF-539 CNS -78.1% | UACC-257 melanoma -46% | M14 melanoma -78.2%

CCOC(=O)C(=O)C(C(=O)OCC)c1ccccc1 (stereo not given)
inactive: DU-145 prostate 120% | K-562 leukemia 86.7% | MALME-3M melanoma 93.2% | MDA-MB-231 breast 94.1% | RXF 393 renal 113% | SF-268 CNS 103% | SF-295 CNS 139% | SF-539 CNS 118% | UACC-257 melanoma 123% | M14 melanoma 100%

COc1cc2c(c(OC)c1OC)CCC(c1cccc(C(=O)Nc3cccc(Cl)c3)c1)O2 (stereo not given)
inactive: DU-145 prostate 81% | K-562 leukemia 38.2% | MALME-3M melanoma 75.2% | MDA-MB-231 breast 25.7% | RXF 393 renal 66.9% | SF-268 CNS 72.1% | SF-295 CNS 65% | SF-539 CNS 77.6% | UACC-257 melanoma 74.5% | M14 melanoma 62.1%

CN(C)c1ccc(C(=O)OCCCCCCl)cc1
inactive: DU-145 prostate 96.4% | K-562 leukemia 106% | MALME-3M melanoma 89% | MDA-MB-231 breast 87.4% | RXF 393 renal 102% | SF-268 CNS 94% | SF-295 CNS 98.9% | SF-539 CNS 96.1% | UACC-257 melanoma 109% | M14 melanoma 95.3%

Cc1[nH]c(C(=O)Nc2ccccc2OC2CCNCC2)c(Cl)c1Cl
inactive: DU-145 prostate 16.4% | SF-268 CNS 39.4% | UACC-257 melanoma 13.7%
active: K-562 leukemia -2.5% | MALME-3M melanoma -49.5% | MDA-MB-231 breast -43.4% | RXF 393 renal -85.4% | SF-295 CNS -20.2% | SF-539 CNS -94.1% | M14 melanoma -51.6%

COCCn1cc(-c2nc(-c3cc4cccnc4[nH]3)cs2)c2cc(OC)ccc21
active: K-562 leukemia 6.65% | MDA-MB-231 breast 2.87%
inactive: DU-145 prostate 40.9% | MALME-3M melanoma 73.9% | RXF 393 renal 23.2% | SF-268 CNS 44.9% | SF-295 CNS 14.6% | SF-539 CNS 30.8% | UACC-257 melanoma 30.6% | M14 melanoma 37.6%

C=C1C(=O)O[C@H]2[C@H]1CC/C(Cn1cc(-c3ccccc3)nn1)=C\CC[C@@]1(C)O[C@@H]21
inactive: SF-268 CNS 61.2% | SF-295 CNS 75%
active: DU-145 prostate -61.8% | K-562 leukemia -3.88% | MALME-3M melanoma -46.2% | MDA-MB-231 breast -13% | RXF 393 renal -74.1% | SF-539 CNS -34.2% | UACC-257 melanoma -46.5% | M14 melanoma -59%

Clc1cccc(Nc2ncnc3ccc(-c4cnc5[nH]ccc5c4)cc23)c1
inactive: DU-145 prostate 54% | K-562 leukemia 62.1% | MALME-3M melanoma 82.9% | MDA-MB-231 breast 75% | RXF 393 renal 73.7% | SF-268 CNS 66.2% | SF-295 CNS 86.8% | SF-539 CNS 84% | UACC-257 melanoma 75% | M14 melanoma 88.7%

Cc1cccc(CNc2c3ccccc3nc3ccccc23)c1
inactive: DU-145 prostate 33.9% | MALME-3M melanoma 14.1% | MDA-MB-231 breast 38.7% | SF-268 CNS 52% | SF-295 CNS 25.3% | SF-539 CNS 11.7% | UACC-257 melanoma 36.2% | M14 melanoma 22.8%
active: K-562 leukemia 1.88% | RXF 393 renal -1.71%
